# Source: PubChem BioAssay (NCI)
# About 79,000 compounds went through this panel and 15% of them were active in at least one assay; those are over-represented in the sample as a whole. Unmarked numbers belong to inactive results. Calls of active or inactive are those of the source. Rule as the data show it: active = growth inhibition above about 70%; inactive = the rest.
# Legend:
# [1] = NCI Yeast Anticancer Drug Screen. Data for the mec2-1 strain (AID 157); settings: S. cerevisiae mec2-1 strain, active compounds read high
# Outline: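 Vehicle-treated cultures served as reference for growth inhibition of compound-exposed mec2-1 yeast.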
# [2] = NCI Yeast Anticancer Drug Screen. Data for the rad14 strain (AID 159);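 also: 0% = growth of vehicle-treated control cultures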; settings: S. cerevisiae rad14 strain growth inhibition, active compounds read high
# Outline: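 A mutant yeast strain defective in DNA damage repair is treated with compound; inhibition of its growth is scored against untreated, vehicle-exposed cultures.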
# [3] = NCI Yeast Anticancer Drug Screen. Data for the sgs1 mgt1 strain (AID 161);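 also: 0% = growth of cultures given vehicle only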; settings: S. cerevisiae sgs1 mgt1 strain, active compounds read high
# Outline: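 Mutant yeast exposed to compound; growth scored against vehicle-only wells.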
# [4] = NCI Yeast Anticancer Drug Screen. Data for the CLN2oe strain (AID 163);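 also: 0% = growth of vehicle-only control cultures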; settings: S. cerevisiae CLN2oe strain, active compounds read high
# Outline: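 Inhibition relative to vehicle-treated yeast is reported. Cells: strain with genetic alteration in cell-cycle control, grown with compound.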
# [5] = NCI Yeast Anticancer Drug Screen. Data for the cln2 rad14 strain (AID 165);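 also: 0% = growth equal to vehicle treated cultures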; settings: S. cerevisiae cln2 rad14 strain, active compounds read high
# Outline: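 Each compound was tested on cln2 rad14 yeast. Inhibition of growth was calculated against vehicle-exposed controls.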
# [6] = NCI Yeast Anticancer Drug Screen. Data for the bub3 strain (AID 167); settings: S. cerevisiae bub3 mutant strain, active compounds read high
# Outline: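 Steps: expose the mutant yeast strain to compound; grow alongside vehicle-treated cultures; measure growth; express inhibition against the vehicle cultures.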
# [7] = NCI Yeast Anticancer Drug Screen. Data for the wt2 strain (AID 169);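 also: 0% = growth of vehicle-treated yeast cultures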; settings: S. cerevisiae wt2 strain growth inhibition, active compounds read high
# Outline: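 Inhibition of yeast growth was determined after compound treatment, normalised to controls receiving only vehicle.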
# [8] = NCI Yeast Anticancer Drug Screen. Data for the mlh1 strain (AID 171);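 also: 0% = growth of vehicle-treated control cultures of the same strain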; settings: S. cerevisiae mlh1 strain growth inhibition, active compounds read high
# Outline: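 Vehicle-normalised growth inhibition of a repair- or checkpoint-altered yeast strain following compound treatment.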
# [9] = NCI Yeast Anticancer Drug Screen. Data for the sgs1 strain (AID 173);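 also: 0% = growth of vehicle-only control cultures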; settings: S. cerevisiae sgs1 mutant, active compounds read high
# Outline: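 Screen format: yeast with repair or checkpoint alterations, compound exposure, growth read relative to vehicle.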
# [10] = NCI Yeast Anticancer Drug Screen. Data for the rad18 strain (AID 177); settings: S. cerevisiae rad18 mutant growth inhibition, active compounds read high
# Outline: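 Test articles were incubated with altered yeast defective in DNA damage repair. Results are given as inhibition of growth versus vehicle.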
# [11] = NCI Yeast Anticancer Drug Screen. Data for the rad52 strain (AID 147);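 also: 0% = growth of vehicle-treated control cultures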; settings: S. cerevisiae rad52 mutant growth inhibition, active compounds read high
# Outline: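 Vehicle-treated cultures served as the reference for growth inhibition of compound-exposed yeast bearing a DNA repair mutation.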
# [12] = NCI Yeast Anticancer Drug Screen. Data for the wt1 strain (AID 149);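 also: 0% = growth of vehicle-treated wt1 cultures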; settings: S. cerevisiae wt1 strain (SPY 50644) growth inhibition, active compounds read high
# Outline: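 Compounds are added to wt1 yeast cultures. Growth is then measured. Inhibition is expressed relative to vehicle-treated controls.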
# [13] = NCI Yeast Anticancer Drug Screen. Data for the rad50EPP+ strain (AID 151);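 also: 0% = growth of vehicle-treated control cultures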; settings: S. cerevisiae rad50 mutant strain, active compounds read high
# Outline: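 In this screen, rad50EPP+ yeast were exposed to compounds. Growth inhibition was scored against vehicle-treated controls.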
# [14] = NCI Yeast Anticancer Drug Screen. Data for the rad50 strain (AID 155);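 also: 0% = growth of vehicle-only cultures of the same strain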; settings: S. cerevisiae rad50 strain growth inhibition, active compounds read high
# Outline: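 Inhibition values express reduced yeast growth in compound-treated cultures relative to vehicle-treated controls.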
# [15] = NCI Yeast Anticancer Drug Screen. Data for the mlh1 rad18 strain (AID 175); settings: S. cerevisiae mlh1 rad18 strain growth inhibition, active compounds read high
# Outline: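 Vehicle-treated cultures served as the reference for growth inhibition in a yeast strain carrying DNA damage repair alterations exposed to each compound.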
# [16] = at 5.0 µM (retest, dose inferred, filed as 0.5)
# [17] = at 50.0 µM (retest, dose inferred, filed as 5.0)
compound,measurement,setting,value
NC(=O)N1c2ccccc2C=Cc2ccccc21,growth inhibition,[1]; at 100.0 µM,-68%
same,growth inhibition,[2]; at 1.2 µM,-42%
same,growth inhibition,[2]; at 3.7 µM,-28%
same,growth inhibition,[2]; at 11.0 µM,-41%
same,growth inhibition,[2]; at 33.0 µM,-37%
same,growth inhibition,[2]; at 100.0 µM,-37%
same,growth inhibition,[3]; [16],-12%
same,growth inhibition,[3]; [17],29%
same,growth inhibition,[3]; at 50.0 µM,15.4%
same,growth inhibition,[4]; at 1.2 µM,5%
same,growth inhibition,[4]; at 3.7 µM,19%
same,growth inhibition,[4]; at 11.0 µM,15%
same,growth inhibition,[4]; at 33.0 µM,7%
same,growth inhibition,[4]; at 100.0 µM,0%
same,growth inhibition,[5]; [16],61%
same,growth inhibition,[5]; [17],38%
same,growth inhibition,[5]; at 50.0 µM,9.25%
same,growth inhibition,[6]; at 1.2 µM,-26%
same,growth inhibition,[6]; at 3.7 µM,-34%
same,growth inhibition,[6]; [16],-17%
same,growth inhibition,[6]; at 11.0 µM,-41%
same,growth inhibition,[6]; at 33.0 µM,-43%
same,growth inhibition,[6]; [17],3%
same,growth inhibition,[6]; at 50.0 µM,15.3%
same,growth inhibition,[6]; at 100.0 µM,-39%
same,growth inhibition,[7]; at 1.2 µM,-25%
same,growth inhibition,[7]; at 3.7 µM,-30%
same,growth inhibition,[7]; at 11.0 µM,-37%
same,growth inhibition,[7]; at 33.0 µM,-38%
same,growth inhibition,[7]; at 100.0 µM,-43%
same,growth inhibition,[8]; at 1.2 µM,-45%
same,growth inhibition,[8]; at 3.7 µM,-31%
same,growth inhibition,[8]; at 11.0 µM,-40%
same,growth inhibition,[8]; at 33.0 µM,-62%
same,growth inhibition,[8]; at 100.0 µM,-55%
same,growth inhibition,[9]; at 1.2 µM,-78%
same,growth inhibition,[9]; at 3.7 µM,-54%
same,growth inhibition,[9]; at 11.0 µM,-51%
same,growth inhibition,[9]; at 33.0 µM,-52%
same,growth inhibition,[9]; at 100.0 µM,-45%
same,growth inhibition,[10]; at 1.2 µM,-49%
same,growth inhibition,[10]; at 3.7 µM,-51%
same,growth inhibition,[10]; at 11.0 µM,-37%
same,growth inhibition,[10]; at 33.0 µM,-64%
same,growth inhibition,[10]; at 100.0 µM,-59%
CCCCCCCCCCCc1nc(N)n[nH]1,growth inhibition,[11]; at 1.2 µM,-1%
same,growth inhibition,[11]; at 3.7 µM,-7%
same,growth inhibition,[11]; at 11.0 µM,5%
same,growth inhibition,[11]; at 33.0 µM,87% (active)
same,growth inhibition,[11]; at 100.0 µM,96% (active)
same,growth inhibition,[12]; at 1.2 µM,-3%
same,growth inhibition,[12]; at 3.7 µM,-4%
same,growth inhibition,[12]; at 11.0 µM,1%
same,growth inhibition,[12]; at 33.0 µM,67%
same,growth inhibition,[12]; at 100.0 µM,95% (active)
same,growth inhibition,[13]; at 1.2 µM,-1%
same,growth inhibition,[13]; at 3.7 µM,7%
same,growth inhibition,[13]; at 11.0 µM,16%
same,growth inhibition,[13]; at 33.0 µM,55%
same,growth inhibition,[13]; at 100.0 µM,70% (active)
same,growth inhibition,[14]; at 1.2 µM,-11%
same,growth inhibition,[14]; at 3.7 µM,-13%
same,growth inhibition,[14]; [16],-181%
same,growth inhibition,[14]; at 11.0 µM,-7%
same,growth inhibition,[14]; at 33.0 µM,92% (active)
same,growth inhibition,[14]; [17],81% (active)
same,growth inhibition,[14]; at 50.0 µM,97.1% (active)
same,growth inhibition,[14]; at 100.0 µM,96% (active)
same,growth inhibition,[1]; at 1.2 µM,-4%
same,growth inhibition,[1]; at 3.7 µM,1%
same,growth inhibition,[1]; [16],-48%
same,growth inhibition,[1]; at 11.0 µM,0%
same,growth inhibition,[1]; at 33.0 µM,73% (active)
same,growth inhibition,[1]; [17],87% (active)
same,growth inhibition,[1]; at 50.0 µM,96.7% (active)
same,growth inhibition,[1]; at 100.0 µM,93% (active)
same,growth inhibition,[2]; at 1.2 µM,5%
same,growth inhibition,[2]; at 3.7 µM,1%
same,growth inhibition,[2]; at 11.0 µM,7%
same,growth inhibition,[2]; at 33.0 µM,65%
same,growth inhibition,[2]; at 100.0 µM,96% (active)
same,growth inhibition,[3]; [16],-66%
same,growth inhibition,[3]; [17],59%
same,growth inhibition,[3]; at 50.0 µM,80.6% (active)
same,growth inhibition,[4]; at 1.2 µM,-3%
same,growth inhibition,[4]; at 3.7 µM,-6%
same,growth inhibition,[4]; at 11.0 µM,-13%
same,growth inhibition,[4]; at 33.0 µM,16%
same,growth inhibition,[4]; at 100.0 µM,82% (active)
same,growth inhibition,[5]; [16],-79%
same,growth inhibition,[5]; [17],62%
same,growth inhibition,[5]; at 50.0 µM,75.9% (active)
same,growth inhibition,[6]; at 1.2 µM,5%
same,growth inhibition,[6]; at 3.7 µM,-2%
same,growth inhibition,[6]; [16],-79%
same,growth inhibition,[6]; at 11.0 µM,4%
same,growth inhibition,[6]; at 33.0 µM,75% (active)
same,growth inhibition,[6]; [17],88% (active)
same,growth inhibition,[6]; at 50.0 µM,95.8% (active)
same,growth inhibition,[6]; at 100.0 µM,91% (active)
same,growth inhibition,[7]; at 1.2 µM,5%
same,growth inhibition,[7]; at 3.7 µM,6%
same,growth inhibition,[7]; at 11.0 µM,24%
same,growth inhibition,[7]; at 33.0 µM,92% (active)
same,growth inhibition,[7]; at 100.0 µM,97% (active)
same,growth inhibition,[8]; at 1.2 µM,-10%
same,growth inhibition,[8]; at 3.7 µM,-6%
same,growth inhibition,[8]; at 11.0 µM,-3%
same,growth inhibition,[8]; at 33.0 µM,79% (active)
same,growth inhibition,[8]; at 100.0 µM,95% (active)
same,growth inhibition,[9]; at 1.2 µM,-5%
same,growth inhibition,[9]; at 3.7 µM,-13%
same,growth inhibition,[9]; at 11.0 µM,21%
same,growth inhibition,[9]; at 33.0 µM,92% (active)
same,growth inhibition,[9]; at 100.0 µM,96% (active)
same,growth inhibition,[15]; [16],-154%
same,growth inhibition,[15]; [17],20%
same,growth inhibition,[15]; at 50.0 µM,93% (active)
same,growth inhibition,[10]; at 1.2 µM,-12%
same,growth inhibition,[10]; at 3.7 µM,-5%
same,growth inhibition,[10]; at 11.0 µM,-7%
same,growth inhibition,[10]; at 33.0 µM,68%
same,growth inhibition,[10]; at 100.0 µM,94% (active)
